The values below come from PubChem BioAssay (Tox21).

The structures appear in SMILES notation. Inconclusive results are not listed. Some compounds were tested as several samples or in several runs, with calls that do not always agree. Active and inactive are the calls of the source. Unless noted, calls follow the shape of the dose curve; as a rule, active = well fitted curve in the direction sought with a large enough effect in the repeat runs; inconclusive = weak or mixed curves; inactive = no such curve, though single readings can be large; an effect the other way counts as inactive or inconclusive.

The nature of assay [1]: qHTS assay for small molecules that induce genotoxicity in human embryonic kidney cells expressing luciferase-tagged ATAD5 (AID 651632). Also: nearly all actives have a fitted effect of over 15% in size. Summed up:
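ATAD5-luc HEK293T, 2,000 cells/well; cpd or DMSO pin-transferred; 16 hr, 37C/5% CO2; Amplite 30 min RT; luminescence.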
A general note: qHTS replaces the single test concentration by a dilution series.

Assay [2] can be described thus: qHTS assay for small molecule agonists of the p53 signaling pathway - cell viability (AID 651633; calls by dose curve; also: nearly all actives have a fitted effect of over 30% in size; also: potency is read from the fitted curve at half-maximal effect). In a few lines:
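Viability counter-read: CellTiter-Glo luminescence (30 min, room temperature) in the same p53RE-bla plates. These plates had been exposed to compounds for 16 h at 37 C.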

Assay [3] can be described thus: qHTS assay for small molecules that induce genotoxicity in human embryonic kidney cells expressing luciferase-tagged ATAD5 - cell viability (AID 651634; calls by dose curve; also: nearly all actives have a fitted effect of over 25% in size). In a few lines: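 Fluorescence from CellTiter-Fluor, reporting protease activity within live cells, served as the viability read-out. HEK293T cells carrying luciferase-tagged ATAD5 had been treated with compound for 15.5 hr at 37C.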

Assay [4] can be described thus: qHTS assay for small molecule disruptors of the mitochondrial membrane potential - cell viability (AID 720634; calls by dose curve;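 also: human HepG2 liver cancer cells; series mostly up to about 83 µM; nearly all actives have a fitted effect of over 20% in size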). In a few lines:
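Cells: HepG2, 2,000/well, attached overnight. Compound 1 hr, 37 C/5% CO2. +m-MPI dye, +CellTiter-Glo 30 min RT. Readout: luminescence (ATP).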

The nature of assay [5]: qHTS assay to test for compound auto fluorescence at 590 nm (red) in HepG2 cells (AID 720674). Summed up:
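We screened compounds on adherent HepG2 cells, incubating them for an hour at 37 C in 5% CO2 before reading emission at 590 nm under 540 nm excitation; values reflect equivalence to Rose Bengal sodium fluorescence.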

Assay [6] in a line: qHTS assay to test for compound auto fluorescence at 535 nm (green) in HepG2 cells (AID 720675).
A short description of assay [7]: qHTS assay to test for compound auto fluorescence at 460 nm (blue) in HEK293 cells (AID 720678). Also: potency is read from the fitted curve at half-maximal effect. Summed up:
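Intrinsic compound fluorescence is recorded in live HEK293 cultures after overnight incubation at 37C, 5% CO2, using excitation 405 nm and emission 460 nm. Values are referenced to triamterene.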

Assay [8] in a line: qHTS assay to test for compound auto fluorescence at 590 nm (red) in HEK293 cells (AID 720679). In a few lines: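 Red autofluorescence, HEK293 cells: 2,000 cells/well; attach 4-5 hr 37C; add 23 nL cpd or DMSO; incubate o/n 37C 5% CO2; read Ex540/Em590; Rose Bengal sodium reference.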
A short description of assay [9]: qHTS assay to test for compound auto fluorescence at 535 nm (green) in HEK293 cells (AID 720680).
Assay [10] is described as follows: qHTS assay to test for compound auto fluorescence at 460 nm (blue) in HEK293 cell free culture (AID 720681). Also: potency is read from the fitted curve at half-maximal effect. In a few lines: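 Blue fluorescence (Ex 405/Em 460 nm, triamterene-equivalent) was read immediately after pin transfer of compound or DMSO into medium (DMEM, 10% FBS) without cells.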
A short description of assay [11]: qHTS assay to test for compound auto fluorescence at 535 nm (green) in HEK293 cell free culture (AID 720682). In a few lines:
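Intrinsic compound fluorescence is measured in culture medium containing 10% FBS, with excitation at 485 nm and detection at 535 nm, referenced to fluorescein.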

A short description of assay [12]: qHTS assay to test for compound auto fluorescence at 590 nm (red) in HEK293 cell free culture (AID 720683). Summed up:
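Red-channel autofluorescence of compounds in culture medium (DMEM, 10% FBS), no cells, measured at 540/590 nm. Rose Bengal sodium is the reference fluorophore for equivalence.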

Assay [13] is described as follows: qHTS assay to test for compound auto fluorescence at 590 nm (red) in HepG2 cell free culture (AID 720684). Summed up: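 Plate contents were MEM with 10% FBS plus test compound or DMSO, no cells. Fluorescence was recorded with 540 nm excitation and 590 nm emission.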
Assay [14] can be described thus: qHTS assay to test for compound auto fluorescence at 460 nm (blue) in HepG2 cell free culture (AID 720685). Summed up: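 Compound (23 nL) or DMSO pinned into cell-free MEM with 10% FBS; blue fluorescence read at 405/460 nm excitation/emission, expressed as auto-fluorescence equivalency to triamterene.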
The nature of assay [15]: qHTS assay to test for compound auto fluorescence at 535 nm (green) in HepG2 cell free culture (AID 720686).
Assay [16] in a line: qHTS assay to test for compound auto fluorescence at 460 nm (blue) in HepG2 cells (AID 720687). Also: potency is read from the fitted curve at half-maximal effect. Summed up:
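Blue-channel autofluorescence (Ex/Em 405/460 nm, triamterene-equivalent) was measured after 1 hr compound exposure at 37 C, 5% CO2. Cells were HepG2, plated overnight at 37 C in MEM plus 10% FBS.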

Assay [17] deals with Glucocorticoid receptor (Homo sapiens) (UniProt P04150). In words: qHTS assay to identify small molecule antagonists of the glucocorticoid receptor (GR) signaling pathway (AID 720692; active = well fitted inhibition curve with a large enough effect in the signal ratio in the repeat runs, not every such curve was filed as active; the % refers to the signal ratio; also: potency is read from the fitted curve at half-maximal effect). In a few lines:
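HeLa GR-bla cells; cmpd + dex 5 nM final, 18 h 37 C; LiveBLAzer B/G FRET substrate 2 h RT; fluorescence intensity read. Antagonist mode, qHTS.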

Assay [18] is described as follows: qHTS assay for small molecule disruptors of the mitochondrial membrane potential (AID 720635). Also: potency is read from the fitted curve at half-maximal effect. Summed up: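 Mitochondrial membrane potential tracked with Mito-MPS dye, red aggregates (ex 540/em 590 nm) against green monomers (ex 490/em 535 nm). Compound treatment 1 hr at 37C, dye 30 min in HepG2.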
For assay [19], the target named is Glucocorticoid receptor (Homo sapiens) (UniProt P04150). Briefly: qHTS assay to identify small molecule agonists of the glucocorticoid receptor (GR) signaling pathway (AID 720691; active = well fitted activation curve with a large enough effect in the signal ratio in the repeat runs, not every such curve was filed as active; the % refers to the signal ratio). In a few lines:
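Fluorescence intensity from LiveBLAzer B/G FRET substrate (2 h, room temperature) reports beta-lactamase expression driven by the glucocorticoid response element in GR-bla HeLa cells after 18 h compound exposure at 37 C.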
% is scaled to controls: 0 for no effect and ±100 for the full control effect; tags tell the direction and shape of the fitted curve or compound fluorescence and quenching.

Sequence of Glucocorticoid receptor (Homo sapiens) (P04150 whole entry, looked up): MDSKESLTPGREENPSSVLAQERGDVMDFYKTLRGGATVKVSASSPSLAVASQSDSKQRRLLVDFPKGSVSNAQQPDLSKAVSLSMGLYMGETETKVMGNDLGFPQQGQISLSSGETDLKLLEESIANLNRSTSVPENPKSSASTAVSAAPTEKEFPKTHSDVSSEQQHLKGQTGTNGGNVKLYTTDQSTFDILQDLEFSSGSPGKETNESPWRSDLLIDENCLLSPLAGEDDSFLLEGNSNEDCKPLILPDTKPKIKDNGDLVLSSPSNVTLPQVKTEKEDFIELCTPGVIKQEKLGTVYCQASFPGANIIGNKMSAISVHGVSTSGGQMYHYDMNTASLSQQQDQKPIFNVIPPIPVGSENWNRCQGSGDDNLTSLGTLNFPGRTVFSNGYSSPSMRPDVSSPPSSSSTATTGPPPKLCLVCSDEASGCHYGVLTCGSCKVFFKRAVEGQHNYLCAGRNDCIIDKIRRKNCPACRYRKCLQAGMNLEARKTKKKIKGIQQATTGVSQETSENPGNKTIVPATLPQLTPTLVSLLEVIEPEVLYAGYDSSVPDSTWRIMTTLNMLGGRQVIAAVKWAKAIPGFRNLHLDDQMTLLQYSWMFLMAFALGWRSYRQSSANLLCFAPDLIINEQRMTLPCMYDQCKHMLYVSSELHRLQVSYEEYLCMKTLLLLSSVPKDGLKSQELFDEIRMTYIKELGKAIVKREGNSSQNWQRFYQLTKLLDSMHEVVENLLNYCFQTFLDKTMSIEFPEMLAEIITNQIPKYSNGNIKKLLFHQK

Turning to `Nc1ccc(Oc2ccc(Cl)cc2)cc1`, the Potency entry in assay [1], in assay [2], in [3], in assay [4], in assay [5] and in assay [6] was “inactive” each time. For the same compound, the Potency entry in assay [7], in [8], in [9], in assay [10], in assay [11] and in assay [12] was “inactive” in each case. Moreover, the Potency entry in assay [13], in assay [14], in [15] and in [16] was “inactive” throughout. Further, in assay [17], the Potency was 24 µM (active).
With `C#C[C@]1(OC(C)=O)CC[C@H]2[C@@H]3CCC4=C[C@@H](OC(C)=O)CC[C@@H]4[C@H]3CC[C@@]21C`, the Potency result in assay [1], in assay [3], in [4], in [5], in assay [6] and in assay [7] was “inactive” in each case. Besides, the Potency entry in [8], in assay [10], in assay [11], in [12], in assay [13] and in [14] was “inactive” each time. The Potency entry in assay [15], in assay [16] and in assay [19] was “inactive” in each case. The Potency is 29.8 µM (active) and inactive in assay [2]; 13.3 µM (active) in assay [18]; 9.52 µM (active) in assay [17].
As for `CC(N=C(NC#N)Nc1ccncc1)C(C)(C)C` (stereo not drawn), the Potency result in assay [1], in [2], in [3], in [4], in assay [18] and in [5] was “inactive” throughout. Further, the Potency entry in [6], in assay [8], in assay [9], in assay [10], in assay [11] and in assay [12] was “inactive” in each case. Further, the Potency result in [13], in assay [14], in assay [15], in assay [16], in assay [19] and in assay [17] was “inactive” each time.
As for `O=C(O)c1cc(-c2ccc(F)cc2F)ccc1O`, the Potency entry in assay [1], in assay [2], in [3], in [4] and in assay [19] was “inactive” in each case. The Potency in [18] is 11.4 µM (active). In addition, the fluorescence, relative to Rose Bengal in [5] was 0.164% [at 18.6 µM] (inactive). Also, the fluorescence, % of fluorescein control is -0.0913% [at 18.6 µM] (inactive) in assay [6] and -0.0114% [at 18.6 µM] (inactive) in assay [15]. Moreover, the fluorescence, % of fluorescent control in assay [8] is -0.141% [at 18.6 µM] (inactive); in [10] it was 0.0528% [at 18.6 µM] (inactive); in [12], -0.0186% [at 18.6 µM] (inactive); in assay [14], -0.0315% [at 18.6 µM] (inactive); in assay [16], -0.098% [at 18.6 µM] (inactive). Further, the fluorescence, % of fluorescein in [9] was 0.0391% [at 18.6 µM] (inactive). In assay [11], the activity change is -0.026% [at 18.6 µM, stronger effect = higher value] (inactive). For the same compound, in assay [13], the fluorescence, % of Rose Bengal was -0.0804% [at 18.6 µM] (inactive).
Take `O=S(=O)(O)c1ccccc1/C=C/c1ccc(-c2ccc(/C=C/c3ccccc3S(=O)(=O)O)cc2)cc1`: the Potency entry in assay [1], in assay [2], in [3], in [4], in [5] and in assay [6] was “inactive” each time. The Potency entry in assay [8], in assay [9], in [11], in assay [12], in [13] and in assay [15] was “inactive” throughout. For the same compound, the Potency was 5.01 µM [fluorescent] (active) in assay [7], 6.31 µM (active) in assay [10] and 5.62 µM [fluorescent] (active) in assay [16].
`CC[N+](CC)(CC)CCOC(=O)C(C1CCCC1)C1CCCC1`: the Potency entry in assay [1], in assay [2], in assay [3], in assay [18], in assay [5] and in assay [6] was “inactive” throughout. Further, the Potency entry in assay [7], in [8], in assay [9], in [10], in [11] and in assay [12] was “inactive” throughout. For the same compound, the Potency entry in assay [13], in [14], in assay [15] and in assay [16] was “inactive” each time.
Consider `[Cl][Pt-2]([Cl])([Cl])[Cl]`, for which the Potency entry in assay [1], in assay [2], in assay [3], in [4], in assay [5] and in [6] was “inactive” throughout. In addition, the Potency result in assay [7], in assay [8], in assay [9], in assay [10], in assay [11] and in [12] was “inactive” each time. The Potency entry in assay [13], in [14], in [15], in assay [16] and in assay [19] was “inactive” each time.
